D2 PAM-1 – Beta-Arrestin HTS for Positive Allosteric Modulators of the Human D2 Dopamine Receptor: Potentiators; DiscoveRx D2 beta-arrestin cells, luminescence, 90 min; 100% = 57 uM dopamine signal; potentiation, % (no concentration beside the values); 360,000 tested, 0.23% active; AID 624464, 2012; in the data active means potentiation above about 50%
Target sequence (P14416 whole entry, looked up): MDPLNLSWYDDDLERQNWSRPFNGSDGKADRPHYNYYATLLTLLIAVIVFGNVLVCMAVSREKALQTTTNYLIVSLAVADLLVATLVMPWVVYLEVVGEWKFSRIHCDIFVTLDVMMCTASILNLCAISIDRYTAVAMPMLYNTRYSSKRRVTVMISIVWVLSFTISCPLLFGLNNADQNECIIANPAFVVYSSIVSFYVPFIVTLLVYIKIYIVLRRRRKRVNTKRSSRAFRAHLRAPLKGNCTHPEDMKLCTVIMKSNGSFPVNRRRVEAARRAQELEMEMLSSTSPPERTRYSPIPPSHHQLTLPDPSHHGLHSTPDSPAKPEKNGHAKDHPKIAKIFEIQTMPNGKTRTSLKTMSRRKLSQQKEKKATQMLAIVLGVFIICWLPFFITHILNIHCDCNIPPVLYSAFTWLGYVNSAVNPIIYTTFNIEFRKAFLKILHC
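PathHunter beta-arrestin assay in DiscoveRx D2 cells. Compounds were added with an EC20 of dopamine (50 nM final) for 90 min at 37 deg C. Luminescence was read 1 h after detection reagent, with 57 uM dopamine as the EC100 control.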
D2 ag-1 – Beta-Arrestin HTS for Positive Allosteric Modulators of the Human D2 Dopamine Receptor: Agonists. AID 624465, 2012. 360,000 tested, 0.084% active. DiscoveRx PathHunter D2 beta-arrestin, luminescence, 90 min; 100% = 57 uM dopamine signal. activation, % (test concentration not listed). D(2) dopamine receptor (Homo sapiens), P14416; in the data active means activation above about 40%
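Agonist mode: compounds alone added to overnight-plated D2 PathHunter cells for 90 min at 37 C, with 57 uM final dopamine (EC100) defining full response. Beta-arrestin recruitment detected by chemiluminescent reagent, read after 1 h at ambient temperature.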
D2 ag-2 – HTS Assay for Allosteric Agonists of the Human D2 Dopamine Receptor: Primary Screen for Agonists | D(2) dopamine receptor (Homo sapiens), P14416 | HEK293 T-REx D2 cells, calcium flux agonist mode | activation, % at 2 µM | 340,000 tested, 0.53% active | AID 485358, 2010;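 active means activation over 3 SD above normal in the single-dose calcium agonist read, cut at about 30% in these data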; further: 0% is about no effect
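Agonism is scored from calcium flux in a force-coupled, inducible HEK293 cell line expressing D2, read kinetically for 180 s after compound addition against dopamine controls.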
D2 antag – HTS Assay for Allosteric Antagonists of the Human D2 Dopamine Receptor: Primary Screen for Antagonists; HEK293 TREx D2 cells, calcium flux, dopamine EC80; inhibition, % at 10 µM; 340,000 tested, 2% active; AID 485344, 2010; D(2) dopamine receptor (Homo sapiens), P14416; in the data active means inhibition above about 30%; inactive means below that, where a call was filed; further: 0% is about no effect
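Tetracycline-induced HEK293 T-REx cells expressing D2 force-coupled to calcium signalling were dye-loaded, exposed to compound for 180 s, then challenged with an EC80 of dopamine; calcium flux was followed kinetically for a further 180 s.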
D2 PAM-2 – HTS Assay for Positive Allosteric Modulators of the Human D2 Dopamine Receptor: Primary Screen for Potentiators. HEK293 T-REx D2, calcium flux, EC20 dopamine potentiation. potentiation, % at 10 µM. 340,000 tested, 0.34% active;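 active means potentiation over 3 SD above the plate norm, cut at about 30% in these data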; further: 0% is about no effect
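Calcium flux readout, no-wash dye, 1 read/s. Inducible HEK293 Trex D2 line, overnight 30 C. Compound alone 180 s (agonist flags), then EC20 dopamine, another 180 s to score potentiation.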
Active calls of the source: *; ? = inconclusive; · = no result given. Hits are enriched below; roughly 2.4% of the tested compounds scored in any of these assays.

SMILES | D2 PAM-1 | D2 ag-1 | D2 ag-2 | D2 antag | D2 PAM-2
CC1CCCCN1C(=O)C12CCC(C)(C(=O)C1)C2(C)C (stereo not drawn) | -0.2 | -0.9 | · | · | ·
CCOc1ccc(NC(=O)c2cc(OC)nc3ccccc23)cc1 | -10.8 | -4.2 | -0.8 | 56.9* | -3.1
O=c1cc(CN2CCN(C/C=C/c3ccccc3)CC2)c2cc(O)ccc2o1 | -27.0 | 1.4 | 0.7 | 82.5* | -21.6
COc1cc(/C=N/NC(=O)C(=O)NCc2cccnc2)ccc1O | -16.4 | -4.2 | -1.3 | 5.9 | -20.1
CC1CN(CCOc2ccc([N+](=O)[O-])cc2)CC(C)O1 (stereo not drawn) | -10.7 | -1.3 | -1.0 | -6.6 | 5.0
COC(=O)c1ccccc1NC(=O)c1sc2nc(C)cc(C)c2c1NC(=O)c1ccccc1Cl | · | · | 0.3 | · | 19.6
CNc1nc(NC)nc(NNC(=O)c2ccccc2)n1 | -10.1 | -0.4 | · | · | ·
CCOC(=O)C1=C(COC(=O)COc2ccccc2C(C)C)NC(=O)NC1C (stereo not drawn) | 0.1 | 0.3 | 0.9 | 4.4 | -23.5
CCOC(=O)C1=C(C)NC2=C(C(=O)CCC2)C1c1coc2ccccc2c1=O (stereo not drawn) | -4.9 | -1.8 | 0.6 | -6.6 | 5.6
CCCCNC(=O)C1(C)CCCCN1C(=O)c1c(Cl)cccc1Cl (stereo not drawn) | -3.0 | -2.6 | · | · | ·
COc1ccc(NC(=O)C2CC(=O)N(Cc3ccc(C)cc3)C2)cc1S(=O)(=O)N1CCCCC1 (stereo not drawn) | -34.3 | -2.8 | 0.0 | 42.7* | -11.2
Cc1ccc(S(=O)(=O)N(C)C)cc1NC(=O)CSc1ncc(C(F)(F)F)cc1Cl | -6.0 | 0.7 | 0.8 | 37.2* | -38.8
Cc1ccc(C)c(OCC(O)CN2CCN(CCN3C(=O)c4cccc5cccc(c45)C3=O)CC2)c1 (stereo not drawn) | -34.9 | -2.3 | -1.6 | -23.6 | -24.4
CCOc1ccc(CNC(=O)c2ccc3c(c2)N(CC)CCS3)cc1 | -9.5 | 0.9 | 1.0 | 60.9* | -17.3
CCOc1ccc(Oc2ccccc2NC(=O)C2=COCCO2)cc1 | -13.7 | -6.8 | 0.2 | 37.2* | 5.3
Cc1c(C(=O)NCCN(C)C)oc2ccc(S(=O)(=O)N3CCC4(CC3)OCCO4)cc12 | -1.6 | -0.3 | 0.9 | 33.4* | ·
COc1ccc2c(c1)C(=O)N(c1ccccc1)C(=O)C2 | 19.8 | -2.9 | 0.5 | 13.4 | 30.5*
N#Cc1c(C(F)(F)F)cc(-c2ccccc2Cl)[nH]c1=O | 4.8 | 2.0 | 0.6 | 44.4* | 2.3
O=C(Nc1ccnn1C1CCN(C(=O)c2ccc(F)c(Cl)c2)CC1)C1CC1 | -22.3 | -1.4 | 0.2 | 4.7 | 9.0
CCOc1ccccc1N1C(=O)CC(Sc2ncccc2C(=O)O)C1=O (stereo not drawn) | 5.2 | -1.3 | 0.3 | 35.6* | -11.5
O=C(Nc1ccc(Cl)cc1)c1ccc2ncsc2c1 | -5.5 | ? | -0.4 | 40.1* | -19.5
CCN(CC)c1ccc2cc(-c3nnc(-c4ccccc4)o3)c(=O)oc2c1 | -2.2 | -1.0 | 115.6* | 37.9* | -7.1
CCN(CC)C(=O)C1CCCN(c2ncnc3c2nc2n3CCCCC2)C1 (stereo not drawn) | · | · | · | · | 4.2
CC(C)N1CCc2c(sc(NC(=O)CCS(=O)(=O)c3ccccc3)c2C#N)C1 | -3.2 | -3.7 | 0.2 | 33.7* | 8.9
Cc1ccc(C(=O)OCCN(C)Cc2ccccc2)cc1 | -19.1 | -3.9 | 1.8 | 2.1 | -18.7
COc1cc2c(cc1OC)[C@@H]1Cc3ccc(OC)c(OC)c3CN1CC2 | -19.1 | -2.0 | 4.0 | 57.2* | -21.3
CCCCNc1ccc(C(CC(N)=O)NC(=O)Cc2cccc3ccccc23)cc1[N+](=O)[O-] (stereo not drawn) | -0.6 | -1.2 | 0.7 | -0.8 | -4.6
C/C(=N/NC(=O)c1ccncc1)c1c[nH]c2ccccc12 | -16.1 | 0.4 | -1.9 | 47.9* | 9.6
c1ccc(CNc2nc3c(-c4ccccc4)nnn3c3ccccc23)cc1 | · | · | 0.7 | · | 3.6
Cc1oc2cc(O)ccc2c(=O)c1Oc1ccccc1Br | 2.0 | -3.4 | -1.5 | 36.6* | -6.0

Screening data: PubChem, National Center for Advancing Translational Sciences (NCATS)
